VP16 counter: Gal4-VP16 reporter inhibition counter-screen; Drosophila S2 Gal4-VP16 UAS-luciferase, luminescence, 20 h; Potency, µM (highest dose often 53.6 µM), for the others: at the highest dose activity, negative = inhibition, most hits filed as inhibitors; actives 3.5% (n = 310,000); AID 2546;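 further: Gal4-VP16 expression switched on by copper sulfate through the metallothionein promoter; potency means the concentration at half of the fitted maximal effect; nearly all actives have a fitted effect of over 50% in size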
TDP1 cell noCPT: qHTS for Inhibitors of human tyrosyl-DNA phosphodiesterase 1 (TDP1): qHTS in cells in absence of CPT; DT40 Tdp1-/- hTDP1 cells, no CPT, ATP luminescence, 48 h; Potency, µM (doses to about 46.2 µM), for the others: top-dose activity change, negative = growth inhibition, actives largely listed as inhibitors; actives 15% (n = 420,000); further: potency means the concentration at half of the fitted maximal effect; nearly all actives have a fitted effect of over 55% in size
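Chicken DT40 Tdp1-/- cells stably complemented with human TDP1 were seeded at 400 cells/well with DMSO in place of 20 nM camptothecin. After compound pinning, cells grew at least 48 hr at 37 °C; viability read by CellTiter-Glo luminescence.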
DT40 TDP1 CPT: growth inhibition of DT40 Tdp1-/-;hTDP1 cells with camptothecin (screen for TDP1 inhibitors); Potency, µM (top dose mostly 46.2 µM), inactives show top-dose activity change, negative = growth inhibition, hits mostly inhibitors; actives 12% (n = 420,000); chicken DT40 Tdp1-/-;hTDP1 cells + 20 nM CPT, ATP luminescence, 48 h; further: potency means the concentration at half of the fitted maximal effect; nearly all actives have a fitted effect of over 55% in size
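Cell growth measured by CellTiter-Glo luminescence after a minimum 48 h, 37 C compound exposure with 20 nM CPT in Tdp1-knockout DT40 cells stably expressing hTDP1, seeded 400/well; qHTS titration format.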
IL1B secr inh: blocks inflammasome-driven IL-1 beta release | THP-1 LPS/ATP IL-1B secretion, AlphaLISA, 16 h; hits give low values | actives 4.7% (n = 360,000) | AID 743279 | activity change, % at 57.5 µM; in the data active means activity change below about -50%; inconclusive means mostly about -30% to -49%
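THP-1 cells pretreated 1 hr with compounds (up to 57.5 uM final), then stimulated with LPS (250 ng/mL final) plus ATP (1.25 mM final); secreted IL-1B measured by AlphaLISA after 16 hr, decreased signal indicating inhibition.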
ELG1 DNA repair: ELG1-dependent DNA repair inhibition; AID 504467; Potency, µM (doses to about 46.1 µM), inactives show top-dose activity change, negative = inhibition, most hits filed as inhibitors; HEK293T ELG1-luciferase reporter, luminescence, 16 h; DNA damage induced by 5-fluorouridine; actives 2.3% (n = 330,000); further: potency means the concentration at half of the fitted maximal effect; nearly all actives have a fitted effect of over 55% in size
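Overnight (16 hr) co-exposure of 2,000 cells/well to 5-fluorouridine and compound at 37 °C preceded detection. Luciferase was quantified via ONE-Glo luminescence; loss of signal denotes inhibition.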
RORg inh: ROR gamma (mouse) transcription inhibition; Drosophila S2 Gal4-RORgamma UAS-luciferase reporter, 20 h; actives 5.4% (n = 310,000); P51450; Potency, µM (series often up to 53.6 µM), for the others: at the highest dose activity change, negative = inhibition, hits mostly inhibitors; AID 2551; further: potency means the concentration at half of the fitted maximal effect; nearly all actives have a fitted effect of over 60% in size
Target sequence (P51450 whole entry, looked up, the tested form may be a part): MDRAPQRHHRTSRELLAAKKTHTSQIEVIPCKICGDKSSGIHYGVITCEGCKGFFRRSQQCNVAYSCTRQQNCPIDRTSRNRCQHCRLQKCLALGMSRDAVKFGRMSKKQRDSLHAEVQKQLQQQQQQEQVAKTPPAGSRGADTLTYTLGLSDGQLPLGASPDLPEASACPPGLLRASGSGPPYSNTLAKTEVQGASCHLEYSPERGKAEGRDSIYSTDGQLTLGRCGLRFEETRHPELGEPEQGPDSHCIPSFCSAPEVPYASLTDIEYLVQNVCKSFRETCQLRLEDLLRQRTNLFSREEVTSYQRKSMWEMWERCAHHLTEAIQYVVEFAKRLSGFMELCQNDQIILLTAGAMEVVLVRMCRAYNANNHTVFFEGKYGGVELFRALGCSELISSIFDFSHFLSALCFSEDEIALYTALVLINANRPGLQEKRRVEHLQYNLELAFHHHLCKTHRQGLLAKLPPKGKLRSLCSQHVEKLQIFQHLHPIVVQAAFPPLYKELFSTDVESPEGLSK
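Stable Schneider cell line, Gal4 DNA-binding domain fused to ROR gamma, UAS-luciferase. Cmpd 1 hr RT → CuSO4 700 uM final → 20 hr RT → luciferase reagent 10 min → luminescence.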
Starred values were filed as active, the others as inactive; ? = inconclusive; nt = no result given; [ ] = dose if it differs, or a comment. Rows were chosen to be rich in hits. Some 21% of all compounds tested hit in one or more screens of this group. Unless noted, the call rests on the fitted dose curve; in most records, active means well fitted curve in the direction sought with a large enough effect; inconclusive means small, poorly fitted or top-dose-only effect, or another doubt; inactive means no such curve, though single readings can be large; an effect the other way counts as inactive or inconclusive. On the % scale 0 is the no-effect control and ±100 the full control effect.

SMILES | VP16 counter | TDP1 cell noCPT | DT40 TDP1 CPT | IL1B secr inh | ELG1 DNA repair | RORg inh
CCN(C[C@H]1N[C@@](CC)(C(=O)OC)[C@H]2C(=O)N(Cc3ccccc3)C(=O)[C@@H]12)S(=O)(=O)c1ccc(OC)cc1 | nt | ? | 23µM* | -18 | ? | nt
CC(=O)OC(C)(C)/C=C/C(=O)C(C)(O)C1[C@H](O)C[C@@]2(C)C3CC=C4C(CC[C@@H](O)C4(C)C)[C@]3(CO)C(=O)C[C@]12C (stereo partly specified) | -15% | 0.01µM* | 0.018µM* | -98* | ? | ?
N#Cc1cc2c(nc1SCC(=O)Nc1ccc(Cl)cc1)C1CCN2CC1 | 10% | ? | ? | -19 | -12% | 30%
O=C(Nc1cccc(C(=O)Nc2cc(C(=O)Nc3ccc([S+](=O)([O-])[O-])c4cc([S+](=O)([O-])[O-])cc(SOOO)c34)ccc2F)c1)Nc1cccc(C(=O)Nc2cc(C(=O)Nc3ccc([S+](=O)([O-])[O-])c4cc([S+](=O)([O-])[O-])cc([S+](=O)([O-])[O-])c34)ccc2F)c1 | -3% | nt | nt | nt | nt | 7%
Cc1ccc(N/N=C/c2c(O)n(-c3ccccc3)c(=O)[nH]c2=O)cc1 | 0% | ? | ? | 11 | 4.1µM* | 12%
CC[C@]12CCCN3CCC4(c5ccccc5NC4C(C(=O)O)C1)C32 (stereo partly specified) | -11% | ? | ? | nt | nt | -28%
Clc1ccc2c(c1)CCc1cccnc1C2=C1CCNCC1 | -3% | 7.3µM* | 6.5µM* | nt | -5% | -13%
O=C(CC[N+](=O)[O-])OCC1OC(O)C(OC(=O)CC[N+](=O)[O-])[C@@H](OC(=O)CC[N+](=O)[O-])C1OC(=O)CC[N+](=O)[O-] (stereo partly specified) | -16% | 5.8µM* | ? | nt | nt | 4%
CC(=O)OC(C)(C)/C=C/C(=O)C(C)(O)C1C(O)CC2(C)C3CC=C4C(CC(O)C(=O)C4(C)C)C3(C)C(=O)CC12C (stereo unspecified) | nt | 0.016µM* | 0.026µM* | -99* | nt | nt
CCN1CCN(S(=O)(=O)c2cnc(Cl)c(Br)c2)CC1 | 5% | ? | ? | nt | -2% | -30%
O=C1NC(=O)C(=Cc2ccc(Cl)cc2)C(=O)N1 | nt | 5% | 3% | nt | nt | nt
Cc1cc(C)c(Cn2c(C(=O)O)c(C=O)c3ccccc32)c(C)c1 | -6% | 6% | 7% | 40 | 13% | ?
CCn1c(O)c(N=Nc2ccc(S(=O)(=O)N3CCOCC3)cc2)c(=O)n(CC)c1=S | 0% | -1% | -13% | -84* | ? | 11%
CN1CCc2nc(SCc3ccccc3Br)c(C#N)cc2C1 | 5% | 18µM* | ? | -17 | -5% | 4%
CNCCc1ccc(O)c(O)c1 | nt | 5.2µM* | 8.2µM* | -1 | nt | nt
C[C@@H]1O[C@@H](O[C@@H]2C=C3CC[C@@H]4C(CC[C@]5(C)[C@@H](c6ccc(=O)oc6)CC[C@]45O)[C@@]3(C)CC2)[C@H](O)[C@H](O)[C@H]1O (stereo partly specified) | nt | 0.16µM* | 0.16µM* | -56* | ? | nt
C[N+](C)(C)CC#CCOC(=O)Nc1cccc(Cl)c1 | 0% | ? | ? | -4 | nt | 17%
CC(C)[C@H]1C(=O)N2CCC[C@H]2[C@]2(O)O[C@](NC(=O)[C@@H]3C=C4c5cccc6[nH]cc(c56)C[C@H]4N(C)C3)(C(C)C)C(=O)N12 | -15% | 5.8µM* | ? | -11 | -6% | -28%
COc1ccc(C/C(=N\OC(C)=O)c2ccc(OC)cc2)cc1 | -6% | ? | -4% | 14 | ? | 10%
CC(=O)CC(c1ccccc1)c1c(O)c2cc(O)ccc2oc1=O (stereo unspecified) | -9% | nt | nt | nt | nt | -2%
COc1cc([C@@H]2c3cc4c(cc3C(O[C@@H]3O[C@@H]5CO[C@@H](C)O[C@H]5[C@H](O)[C@H]3O)C3COC(=O)[C@@H]32)OCO4)cc(OC)c1OP(=O)(O)O (stereo partly specified) | nt | 0.3µM* | 0.21µM* | nt | nt | nt
CCN(CC)C(=O)Oc1ccc2cc(Br)ccc2c1 | 21% | ? | -30% | -11 | ? | 28%
COc1ccccc1-n1c(/C=C/c2ccccn2)nc2ccccc2c1=O | ? | ? | ? | nt | ? | -7%
c1ccc(NC2=Nc3ccccc3CC2)cc1 | 3% | ? | -29% | 27 | ? | -13%
O=C(CNC(=O)c1ccccc1)Nc1ccc(Br)cc1C(=O)c1ccccc1 | -10% | ? | 2% | -52* | -10% | 8%
SMILES | VP16 counter | TDP1 cell noCPT | DT40 TDP1 CPT | IL1B secr inh | ELG1 DNA repair | RORg inh
OC(c1ccccc1)(c1ccc(Cl)cc1)C1CN2CCC1CC2 (stereo unspecified) | -13% | 18µM* | 16µM* | -70* | 0% | ?
CCCCCCCSc1cc(OC)c(CCNC)cc1OC | -29% | 15µM* | ? | -79* | -5% | ?
COC(=O)[C@]12C(=O)C(C)=C(O)[C@@]1(C)C(C)=CC1[C@@]34CC[C@@H](OC(C)=O)C(C)(C)C3C(C[C@]12C)OC4=O (stereo partly specified) | -5% | -8% | 1% | 1 | -2% | ?
CC[C@H](Oc1ccc(Cl)cc1)C(=O)OC1C[C@H]2CC[C@@H](C1)N2C (stereo partly specified) | 14% | ? | ? | nt | nt | -10%
O=C(Nc1ccccc1)N1CC2(CCN(C(=O)Oc3ccccc3)CC2)C1 | -10% | -11% | -16% | nt | nt | -8%
Nc1cccc2c(N)cccc12 | 6% | 24µM* | 22µM* | nt | nt | -17%
O=C(c1cnccn1)N1CCC2(CC1)CN(Cc1ccncc1)C2 | 2% | -10% | 6% | nt | nt | -5%
O=C(Cc1ccccc1)N1CCN(Cc2ccc(F)cc2)CC1 | -9% | -11% | 5% | -6 | -14% | -3%
N#CSCSC#N | 0.45µM* | nt | nt | nt | nt | 1.1µM*
COc1cc(O)cc2c1cc([N+](=O)[O-])c1c(C(=O)O)cc3c(c12)OCO3 | nt | ? | -1% | 10 | 1% | nt

Screens as filed in PubChem BioAssay.
